Test results from the supplement of paper PMC6555819.

What follows are sequences tested on RXRa homodimer (NR concentration 180 nM) (assay: PBM binding z-score (relative to random genomic background probes); higher = stronger binding; sequences stand for … in GC…GCGATTGACAGCGTAGAATGAAGG).
In short: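 Random background probes are the reference for binding z-scores. These scores derive from regression-normalized fluorescence on custom Agilent 4×180K protein-binding microarrays incubated 1 h with ligand-free nuclear receptor dimers. Binding was detected with antibodies against each partner (one per run).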

| Sequence | PBM binding z-score |
| --- | --- |
| CCTTACGGGTCACGAGGTTATAGCTCGACGAGCG | 6.98 |
| ACTTACGGGTCAACGAGGTGATAGCACGCGTATA | 5.47 |
| CGAACTAGGTCATTGACAGGTCAGTGAATAGTAA | 4.6 |
| GGAACGAGGGCATTGGAGTTGATAGCATGGCGAT | 0.72 |
| TCTATTAATTGAAGGGCAACCGACGAGTCCGTTT | 0.717 |
| TTTATTAGTTGATTAGGGCAACCGAAACAGCGGA | 0.586 |
| CGAACGAGGTCAAGGACAGTGAATCTCCGCACGC | 7.03 |
| GCTCGGAGGACAAGGTTAGAGCTTTGTCCGTAGA | 0.102 |
| CCTACTGGGCCAGTCAGAGGTCATTGATCATATG | 3.71 |
| CTCAAAAGGTCGGTTGAGGTGAGTATACGGATAA | 2.66 |
| AGTCAAAGTTCAGGATGAGGTAACGTAAAGCACG | 3.26 |
| ATCTCTAGCTAAAGATAGTTCAGTGAATGCAAAT | 0.159 |
| CAAACTAGGTCAAAGGTCACAGTCGAGCCAACCA | 9.91 |
| ATATGTAGGTTACATCCGGGTTATTCAGGCTATG | 1.84 |
| ATATGTAGGTTAGCTGGGGTCATTTAGACTAGGC | 5.02 |
| CCAGACATGTGAGAAGGTAACTCAGCCTCGATTA | 0.09 |
| TCTCGGACGACACGAAAGGTCAGAGCTCGACATC | 4.8 |
| CGTCCAAGGTCAAAGCTCAGTGAAGAGATGACGG | 5.49 |
| ATCTCTAGGTAAAAGTTAAGTGAATCCCGAGGAT | 0.0332 |
| TCTAGATGGTCAAAGGTCACACACTCGAAATGCG | 8.64 |
| GGAACGAGGGCATTCGAGTTGTTAGCATGGCGAT | 0.659 |
| CCTTACGGGTCAAAGTTATAGCACGGGTGGTACG | 5.29 |
